Each structure is given as a SMILES string. The campaign covered roughly 410,000 compounds. About 7,200 (1.8%) were called active. Another 7% or so got no clear call; they are omitted. The entries come from a sample that favours actives as a whole. Values without a mark were called inactive. Calls follow the shape of the dose curve; as a rule, active = well fitted activation curve with a large enough effect; inconclusive = small, poorly fitted or top-dose-only effect, or another doubt; inactive = no such curve, though single readings can be large or run the other way.
Potency is read from the fitted curve at half-maximal effect.

A short description of this experiment: qHTS of TDP-43 Inhibitors. Also: nearly all actives have a fitted effect of over 50% in size. As to growth rescue (activation): % of control where 0% means no effect. The conditions noted are these: TDP-43 expressing yeast growth rescue, BacTiter-Glo, 24 h; series mostly up to 46.1 µM; growth rescue (activation): at the top concentration. The procedure, abridged:
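Yeast expressing TDP-43 (pregrown in raffinose, seeded at OD600=0.02 in galactose medium) exposed to compounds 24 hr at 30 deg C. Growth read by BacTiter-Glo luminescence; rescue of toxicity appears as increased signal.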
(In general: In qHTS, concentration-response curves come from the screen itself.)
With `O=C(NCc1ccc2c(c1)CCN2C(=O)c1ccccc1)c1ccccc1`, the “growth rescue (activation)” value is 24.4%.
For `O=C(Nc1ccccc1N1CCCCC1)c1cccc(F)c1`, the Potency is 12.6 µM (active).
In the case of `CCOC(=O)C1CCN(c2ncnc3c2c(-c2ccccc2)cn3-c2ccc(C)cc2)CC1`, the “growth rescue (activation)” value was -8.43%.
Take `CCCOc1ccc(C2c3c(-c4ccccc4O)n[nH]c3C(=O)N2Cc2cccnc2)cc1` (centres undefined): the “growth rescue (activation)” value is -2.59%.
Take `Cc1ccc(C2C=C(c3ccc(Cl)cc3)Nc3nc(NC(=O)CCC(=O)O)nn32)cc1` (centres undefined): the “growth rescue (activation)” value is 14.3%.
On to `CCCCCCCCCCCCN1C(=O)CSC1c1cccnc1` (centres undefined), for which the Potency is 20 µM (active).
Regarding `Cc1ccc(NC(=O)Cn2c(=O)n(-c3ccccc3)c(=O)c3c4c(sc32)CCCC4)cc1`, the “growth rescue (activation)” value was 12.7%.
Consider `CC1CC2=C(CC1/C=N/NC(N)=S)C(C)(C)CCC2` (centres undefined), for which the Potency is 22.4 µM (active).
With `CCOC(=O)C1C(=O)C=C(c2ccc(OC)cc2)CC1c1ccco1` (centres undefined), the Potency is 11.2 µM (active).
On to `COc1cccc(C2=CC(=O)C[C@H](c3ccc(OC)c(OC)c3)C2)c1`, for which the Potency is 15.8 µM (active).
`O=C(c1ccccc1F)N1CCC(c2nc3c(nnn3Cc3cccc(F)c3)c(=O)[nH]2)CC1`: the “growth rescue (activation)” value is 11.5%.
Same read-out and setting: under `COc1ccc(-c2cc(-c3ccc(F)cc3)nc3c2COc2ccccc2-3)cc1` stands 11.8%; under `CC(C)CC1C(=O)N(Cc2cn(Cc3ccco3)nn2)CCS(=O)(=O)N1Cc1ccc(-c2ccc(Cl)c(Cl)c2)cc1` (centres undefined), 15.1%; under `O=C(c1ccco1)N1CCN=C1SCc1cccc(Cl)c1`, 4.84%.
As for `Cc1nnc(-c2ccc(Oc3ccc(C)c(C)c3)c([N+](=O)[O-])c2)o1`, the Potency is 20 µM (active).
`Cc1nnc(SCc2cccc(Cl)c2)n(N)c1=O`: the “growth rescue (activation)” value was -2.32%.
On the same count and under the same terms, under `Cc1cc(-c2ccc(C)c(S(=O)(=O)N3c4ccccc4CC3C)c2)on1` (centres undefined) stands -1.52%.
With `CCc1ccc(NC(=O)c2cnc3c(-c4ccccc4)c(C)nn3c2C)cc1`, the “growth rescue (activation)” value was 20.4%.
Still for that read-out and setting: under `CC(C)(CNC(=O)Cc1ccc(Cl)cc1Cl)N1CCOCC1` stands -19.1%; under `O=C(N/N=C\C1CC=CCC1)c1ccc(Br)o1` (centres undefined), 11.6%.
As to `O=C(COc1ccccc1)Nc1nonc1NC(=O)COc1ccccc1`, the “growth rescue (activation)” value was -3.33%.
As to `Cc1ccc(C(=O)Nc2ccc(OCc3cc(=O)n4c(C)csc4n3)cc2)cc1`, the “growth rescue (activation)” value is 13.1%.
On the same count and under the same terms, under `COC(=O)C1=CN(c2ccc(F)c(F)c2)C=C(C(=O)OC)C1c1ccc([N+](=O)[O-])cc1` stands 4.3%.
The same measure, in the same setting: under `C=CCC(NCc1ccco1)c1ccc(OC)cc1` (centres undefined) stands -8.96%.
With `CCN(c1ccc(Cl)cc1)S(=O)(=O)c1nnc(NC(=O)c2ccco2)s1`, the “growth rescue (activation)” value is 7.64%.
Take `CCN(CC)c1ccc(NS(=O)(=O)c2cc(-c3cc(C)no3)ccc2C)c(C)c1`: the “growth rescue (activation)” value is -14.9%.
As to `CCCCN(CC)CCCNC(=O)c1nn(C)c2c1CS(=O)(=O)c1ccccc1-2`, the “growth rescue (activation)” value was 1.93%.
Same read-out and setting: under `CCOC(=O)C1CCCN(CC(=O)Nc2cc(C)c3c(=O)oc4ccccc4c3n2)C1` (centres undefined) stands 12.8%.
Still for that read-out and setting: under `CCn1c(CNS(=O)(=O)c2ccc(Cl)cc2)n[nH]c1=S` stands -8.25%.
Turning to `CCC(=O)N1c2ccccc2CC1C(=O)N1CCN(c2cccc(OC)c2)CC1` (centres undefined), the “growth rescue (activation)” value is 0%.
As for `O=C(CN1C(=O)COc2ccc(S(=O)(=O)N3CCOCC3)cc21)N1CCN(c2cccc(Cl)c2)CC1`, the “growth rescue (activation)” value was 12.5%.
Still for that read-out and setting: under `Cc1ccccc1NC(=O)Cn1cc(C(=O)c2cccs2)c2ccccc21` stands 11.7%; under `O=C(Nc1cccc2ccccc12)NC1CC1`, 4.47%.
Regarding `O=C(Nc1ccccc1C(F)(F)F)c1cc(-c2ccc(O)cc2)on1`, the Potency is 12.6 µM (active).
For `CCN(CC)S(=O)(=O)c1nnc(NC(=O)COc2ccccc2Cl)s1`, the “growth rescue (activation)” value is 22.7%.
The same measure, in the same setting: under `CCOC(=O)c1ccccc1NC(=O)c1sc2nc(-c3ccc(F)cc3)cn2c1C` stands 19.9%; under `CC(=O)c1ccc(NC(=O)c2nc3nc(C)cc(C(F)F)n3n2)cc1`, 21.4%; under `CCn1c(COc2ccccc2)nnc1SCC(=O)Nc1ccc2c(c1)OCCO2`, -10.9%.
Turning to `Cc1cccc(C2CC(=O)Oc3c2c(=O)n(C)c2ccccc32)c1` (centres undefined), the “growth rescue (activation)” value is -9.05%.
Turning to `COc1cc(NC(=O)c2cc(-c3ccc(F)cc3OC(C)C)n[nH]2)cc(OC)c1OC`, the Potency was 28.2 µM (active).
The same measure, in the same setting: under `Clc1ccc(Nc2nc(-c3cccs3)cs2)nc1` stands 8.91 µM (active).
With `O=C(O)c1[nH]c2ccccc2c1C(c1cccc(O)c1)c1c(C(=O)O)[nH]c2ccccc12`, the “growth rescue (activation)” value was 5.7%.
Regarding `COc1ccc(OCCn2cc(C(=O)C3CCCCC3)c3ccccc32)cc1`, the “growth rescue (activation)” value was -3.37%.
With `Cc1cc(Br)cn2c(Cc3cccc(F)c3)c(-c3cccc(Br)c3)nc12`, the “growth rescue (activation)” value is 0%.
In the case of `CCOC(=O)c1ccc(NC(=O)c2c(NCc3cccc(OC)c3)sc3c2CCC3)cc1`, the “growth rescue (activation)” value is 8.24%.
Take `Cc1nn(-c2ccccc2)c(-n2cccc2)c1C(=O)O`: the “growth rescue (activation)” value was 2.82%.
Consider `CC(C)C1CC2=C(C(=O)OC(C)(C)O2)C(c2ccc(F)cc2)O1` (centres undefined), for which the “growth rescue (activation)” value is 19%.
Same read-out and setting: under `CC(=O)c1c(C)n(S(=O)(=O)c2ccc(Cl)cc2)c2ccc(NS(=O)(=O)c3ccc(Cl)cc3)cc12` stands 26.6%; under `Cc1ccccc1C(=O)O`, 27.8%.

For the origin of these results see PubChem BioAssay AID652104 (National Center for Advancing Translational Sciences (NCATS), 2013).
